# Where a chain is given by its changes, count along the chain named. Whole data set: some 24,000 sequences, median “enrichment r” near 0.99, cut for the highest 2% near 3.7. Shown is part of a subset that was picked to be rich in the highest values.
# T1: UNK ZnF1-3 (human, UniProt Q9C0B0 31-174)
# T1 sequence: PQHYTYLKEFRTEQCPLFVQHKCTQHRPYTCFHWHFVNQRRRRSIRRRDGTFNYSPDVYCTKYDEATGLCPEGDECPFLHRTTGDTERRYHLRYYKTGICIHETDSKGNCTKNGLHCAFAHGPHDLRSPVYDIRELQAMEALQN
# B1: chr15:83907240:83907241:-_ENSMUSG00000018865_ENSMUST00000082365|mus_mus|motif|central (ssRNA)
# RNA: GGGAGUUCUACAGUCCGACGAUCGCUGUGAAAGAUACUAAUUCUUGGUGCAGUCUGGCAUCUGUGGGGCCUCUUCCACACCGGCCAGUGCCUUCAGAUGCCACCCGCAGCCUCGGGCCAGCUUCCCUGCCGAAACAUUCCUUGCAACAGAGGAUUGAGCAUCA
# B2: chr2:242276830:242276831:+_ENSG00000168385_ENST00000391971|hu_mus|FALSE|FALSE (ssRNA)
# RNA: GGGAGUUCUACAGUCCGACGAUCUAAGGGCUUCAGUCCAUGUCCAAAAGGUGAAAUGAAGUAGAAGCAACAAUGUACCCUGUUAUCAAUGAUGUGACGCCUGUUCAGUCCACUCUCAUCAUGUAGGUAGCGUUCAAACUGCUCCAACAGAGGAUUGAGCAUCA
# B3: chr17:45747064:45747065:+_ENSG00000108424_ENST00000290158|hu_hu|hu_hu_hu_mus_True|28_58 (ssRNA)
# RNA: GGGAGUUCUACAGUCCGACGAUCGCCCACAGUCCACGCUGUUGUGUCUCGAACAACUACACUGGGGUCUUUCAUUAAUUCUAUUAGGGUGGGCAUAGCCUGUAUGACUAGUGGUUUCAGUUGAUUAGGCUCUGGUCCUUCCAACAACAGAGGAUUGAGCAUCA
# B4: chr1:52246310:52246311:-_ENSMUSG00000026103_ENSMUST00000114513|mus_mus|motif|central (ssRNA)
# RNA: GGGAGUUCUACAGUCCGACGAUCGCCCAUCUUGUCAAGAGGAGGAGACCAACACAUCAUGCCCAUGACGUUGGGGACAACGGAAAGAAUACCCCCAGCAACUCCAGAUUUUGCAGGAAGACCAACAUGGAACGCAAACUGCCCCAACAGAGGAUUGAGCAUCA
# B5: chr7:7679991:7679992:-_ENSG00000106399_ENST00000396682|hu_hu|hu_hu_hu_mus_False|18_48 (ssRNA)
# RNA: GGGAGUUCUACAGUCCGACGAUCUGGGAUGAAUCUUUUCCAGCUUCCCCACGAAGCACACGGGCCGGUCGAUAUACUGUGGUAACAUGCCGGCGUUGACGCGCGCUUUGGGGAGCUCCAUCAUGUCCUCCAUGAUUCUGCCGCCAACAGAGGAUUGAGCAUCA
# B6: chr1:163117127:163117128:-_ENSG00000143248_ENST00000313961|hu_mus|hu_hu_hu_mus_False|38_78 (ssRNA)
# RNA: GGGAGUUCUACAGUCCGACGAUCUGCUACAAAGGAUGUAACUCAACUCACAGGGCAUGAUUUCAUAGCCUGACCAGAUGACUACUUGAUUAGCUCCUGAUAAAACUCAGAGCGCACAAAGCGGGGCAGAGAAUCCUUCUCCAUCAACAGAGGAUUGAGCAUCA
# B7: chr16:45382771:45382772:-_ENSMUSG00000022661_ENSMUST00000163230|mus_mus|mus_mus_mus_hu_True|8_48 (ssRNA)
# RNA: GGGAGUUCUACAGUCCGACGAUCCUGGGUCAUGUUAUAAGACAAAUGGACAGGGAGGGCAUGCUUCUCAAAAAAUGUGAGCUAUUGACUAAGACUAACAAUAUUUAUCUAGCUAUAAAAAUAAGUUUUAAAUGGACGUUAAGACAACAGAGGAUUGAGCAUCA
# B8: chr16:45382771:45382772:-_ENSMUSG00000022661_ENSMUST00000163230|mus_mus|mus_mus_mus_hu_True|8_108 (ssRNA)
# RNA: B7 RNA with G27A, C30G, A31U, G33A, A36G, A87U
# B9: chr16:45382771:45382772:-_ENSMUSG00000022661_ENSMUST00000163230|mus_mus|mus_mus_mus_hu_True|8_38 (ssRNA)
# RNA: B7 RNA with A87U, U105G, A106C
# B10: chr16:45382771:45382772:-_ENSMUSG00000022661_ENSMUST00000163230|mus_mus|mus_mus_mus_hu_True|8_8 (ssRNA)
# RNA: B7 RNA with A87U
# B11: chr14:62207507:62207508:+_ENSG00000100644_ENST00000337138|hu_mus|FALSE|FALSE (ssRNA)
# RNA: GGGAGUUCUACAGUCCGACGAUCUGACAACUGAUCAAAGGAACGUAACUGGAAAUCAUCAUCCAUUGGGAUAUAGGGAGCCAGCAUCUCCAAAUCUAAAUCAGUGUCCUGAGUUGAAAAUGGAUUCUUUGCCUCUGUGUCUUCCAACAGAGGAUUGAGCAUCA
# B12: chr9:95013113:95013114:-_ENSG00000196305_ENST00000443024|hu_hu|hu_hu_hu_mus_False|28_58 (ssRNA)
# RNA: GGGAGUUCUACAGUCCGACGAUCCUCAGUCAGAAAGGGCGUGUAAGGGGCCAUCAGUCUGCACAGAGAAAGCAGGACACUAAACAAUGUCUCCAGAGCCAUGACACAAUCCUCCAUCCCACUCUCACCCUUUAACCUCCUCCUCAACAGAGGAUUGAGCAUCA
# B13: chr9:14812383:14812384:-_ENSMUSG00000031934_ENSMUST00000164273|mus_mus|FALSE|FALSE (ssRNA)
# RNA: GGGAGUUCUACAGUCCGACGAUCAUAGCUCAAGUAGAUACAUGCCAACAGUAUAACCACAAAUGUCACCAGCCGGCAGCUAAUGUAUUUCAUGAUUAAAUGACUAGAGUUCUUUUUUGUCUUCAAGUACUGCUCCACGAUUGGCAACAGAGGAUUGAGCAUCA
# B14: chr5:128448638:128448639:+_ENSG00000066583_ENST00000173527|hu_mus|hu_hu_hu_mus_False|48_58 (ssRNA)
# RNA: GGGAGUUCUACAGUCCGACGAUCGGCACUCGCCUUAAUUAGGUUCUGAAUUUCCUUGAACUUCGGGUGGUCUUUGUCAGCUACCAGCUGAAGCAGAACAGCCUCACUAGUGGUCACGAUGAUCCCAGUGCGGGCAAGACGCUCCAACAGAGGAUUGAGCAUCA
# B15: chr10:121347744:121347745:-_ENSG00000151923_ENST00000436547|hu_mus|FALSE|FALSE (ssRNA)
# RNA: GGGAGUUCUACAGUCCGACGAUCCGAUCUGACUGAAUAACUGAAGAAUAAGGACUUCUGUCACAUCUCUGGAGAGGUUACCUACGUAUAGAGUCCGGGGCUGUCCGUCGUCUUCCAUCAUGGUGGGUGCGACGGAGUGAUCCCCAACAGAGGAUUGAGCAUCA
# B16: 89385701_89385821_685_3pUTR_ENSMUSG00000031652_ENSMUST00000034074|mouse|control|control (ssRNA)
# RNA: GGGAGUUCUACAGUCCGACGAUCUCUGCGUGGGCUUCAACAAACUGUCUGAAUUCCCGUUUGAUUUCCGACUCUCUCUGAUUACUGGGGAGGUUCUCGUUGCUCUCAAAGAGCUUCACAAACUGCUGAAUGUGACUCCUGGCCCAACAGAGGAUUGAGCAUCA
# B17: chr1:130171486:130171487:+_ENSMUSG00000026353_ENSMUST00000027592|perfect_dup|motif|central (ssRNA)
# RNA: GGGAGUUCUACAGUCCGACGAUCUGUGGAUGUGGCUCUUGCUGAAGUCUGUGCAGGAGGAGGAUUGCUAAAUAAAAAAUUGCGGAUUAAUCUCCAUAUGGCCAGGAAUGGAUAAAGCACCGUCCCCAGUAAUGUCCAAAUGUCCAACAGAGGAUUGAGCAUCA
# B18: chr1:130171486:130171487:+_ENSMUSG00000026353_ENSMUST00000027592|perfect_dup|motif|central (ssRNA)
# RNA: GGGAGUUCUACAGUCCGACGAUCUGACGAUGUUACUCUCACUGAAGUCUGUGUGGGAGGCGGAUUACUAAACAAGAAAUUGCGGAUUAAUCUCCAGAUGGCAAGGAAUGGAUAAAGCACUGUUCCCAACAAGGUCCAAAUGUCCAACAGAGGAUUGAGCAUCA
# B19: chr1:130171486:130171487:+_ENSMUSG00000026353_ENSMUST00000027592|perfect_dup|FALSE|FALSE (ssRNA)
# RNA: B18 RNA with G83U, G84A
# B20: chr12:16048344:16048345:+_ENSG00000023734_ENST00000419869|hu_hu|hu_hu_hu_mus_True|8_8 (ssRNA)
# RNA: GGGAGUUCUACAGUCCGACGAUCAGAUCGUCCAUAAGUAAUAACCAAAAUCUCUCCUUCAGGAAUAUACUCCAUGCUGCUAACAGACAUAUUAAAAUUCAGAGAUUUCACUUCUGUCAUUGUGGCAUGAUCCCAAAGCCGAACCAACAGAGGAUUGAGCAUCA
# B21: chr19:16212804:16212805:+_ENSG00000167460_ENST00000300933|hu_mus|hu_hu_hu_mus_False|8_88 (ssRNA)
# RNA: GGGAGUUCUACAGUCCGACGAUCAACAAUUCUGGAGUGAAGGAAAGCAUCAAGGAUGAACAGCAUUAAAGCUCAGUCAGAAGGCACAUGGGCAACAAUGAUCACCCCAGCAUUCUCGCUUGGAAUGUGCUUGAGAAAUCUGUUCAACAGAGGAUUGAGCAUCA
# B22: chr1:130171486:130171487:+_ENSMUSG00000026353_ENSMUST00000027592|perfect_dup|FALSE|FALSE (ssRNA)
# RNA: B17 RNA with G83U, G84A
# Target: T1, UNK ZnF1-3
# Assay: nsRBNS (natural sequence RNA bind-n-seq); RBNS binding buffer (assumed for nsRBNS): 25 mM Tris pH 7.5, 150 mM KCl, 3 mM MgCl2, 0.01% Triton X-100, 500 ug/ml BSA, 20 U/ml SUPERase-In, 4 C; UNK is unkempt and MSI1 is Musashi-1; names of the RNAs are library labels; protein concentration not given here; high values mean tight binding
row,Binder,binding signal [enrichment R]
1,B1,0.646
2,B2,0.794
3,B3,0.639
4,B4,1.07
5,B5,0.554
6,B6,0.974
7,B7,5.59
8,B8,3.42
9,B9,3.88
10,B10,3.98
11,B11,1.17
12,B12,1.38
13,B13,0.953
14,B14,0.822
15,B15,0.644
16,B16,0.876
17,B17,3.3
18,B18,3.3
19,B19,4.56
20,B20,1.38
21,B21,1.57
22,B22,4.56
